Inconclusive results are not listed. Activity calls are given as the source filed them. The call rests on the fitted dose curve; in most records, active means well fitted curve in the direction sought with a large enough effect; inconclusive means small, poorly fitted or top-dose-only effect, or another doubt; inactive means no such curve, though single readings can be large; an effect the other way counts as inactive or inconclusive.
Assays:
[1] = Quantitative High-Throughput drug screen in 47 multiple myeloma cell lines against the NCATS MIPE library collection: KMS20_JCRB cell viability assay (AID 1918973); further: nearly all actives have a fitted effect of over 45% in size
Procedure, shortened: (§1)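 qHTS of the MIPE 4.0 collection: 500 myeloma cells/well, 48 h drug exposure at 37C in 5% CO2, then CellTiter-Glo for 5 min at room temperature before luminescence reading.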

[2] = Quantitative High-Throughput drug screen in 47 multiple myeloma cell lines against the NCATS MIPE library collection: KMS21BM_JCRB cell viability assay (AID 1918974); details: ATP luminescence, 48 h; viability: at 45.8 µM (top of the series) unless noted
Procedure, shortened: as §1

[3] = Quantitative High-Throughput drug screen in 47 multiple myeloma cell lines against the NCATS MIPE library collection: KMS26_JCRB cell viability assay (AID 1918975); further: nearly all actives have a fitted effect of over 45% in size
Procedure, shortened: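 Luminescent ATP measurement with CellTiter-Glo gives viability, scaled between DMSO-only wells (100%) and media-only wells (0%). Cells, 500 per well, faced library compounds for 48 hours at 37C.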

[4] = Quantitative High-Throughput drug screen in 47 multiple myeloma cell lines against the NCATS MIPE library collection: MMM1_PLB cell viability assay (AID 1918976); further: nearly all actives have a fitted effect of over 35% in size
Procedure, shortened: (§2)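 Readout: median RLU from CellTiter-Glo after 5 min at room temperature. Preceding step was 48 h drug treatment of 500 cells/well at 37 °C, 5% CO2, with DMSO-only and media-only control wells.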

[5] = Quantitative High-Throughput drug screen in 47 multiple myeloma cell lines against the NCATS MIPE library collection: MOLP8_DSMZ cell viability assay (AID 1918977); further: nearly all actives have a fitted effect of over 45% in size
Procedure, shortened: as §2

[6] = Quantitative High-Throughput drug screen in 47 multiple myeloma cell lines against the NCATS MIPE library collection: NCIH929_DSMZ cell viability assay (AID 1918978); further: nearly all actives have a fitted effect of over 35% in size
Procedure, shortened: as §2

[7] = Quantitative High-Throughput drug screen in 47 multiple myeloma cell lines against the NCATS MIPE library collection: OCIMY1_PLB cell viability assay (AID 1918979); further: nearly all actives have a fitted effect of over 35% in size
Procedure, shortened: as §2

[8] = Quantitative High-Throughput drug screen in 47 multiple myeloma cell lines against the NCATS MIPE library collection: MM1R_ATCC cell viability assay (AID 1918981); further: nearly all actives have a fitted effect of over 35% in size
Procedure, shortened: as §2

[9] = Quantitative High-Throughput drug screen in 47 multiple myeloma cell lines against the NCATS MIPE library collection: LP1_DSMZ cell viability assay (AID 1918982); further: nearly all actives have a fitted effect of over 35% in size
Procedure, shortened: as §2

[10] = Quantitative High-Throughput drug screen in 47 multiple myeloma cell lines against the NCATS MIPE library collection: L363_DSMZ cell viability assay (AID 1918984); further: nearly all actives have a fitted effect of over 40% in size
Procedure, shortened: as §2

[11] = Quantitative High-Throughput drug screen in 47 multiple myeloma cell lines against the NCATS MIPE library collection: KMS34_JCRB cell viability assay (AID 1918985); further: nearly all actives have a fitted effect of over 40% in size
Procedure, shortened: as §2

[12] = Quantitative High-Throughput drug screen in 47 multiple myeloma cell lines against the NCATS MIPE library collection: OCIMY7_PLB cell viability assay (AID 1918987); further: nearly all actives have a fitted effect of over 65% in size
Procedure, shortened: as §2

[13] = Quantitative High-Throughput drug screen in 47 multiple myeloma cell lines against the NCATS MIPE library collection: OCIMY5_PLB cell viability assay (AID 1918988); further: nearly all actives have a fitted effect of over 65% in size
Procedure, shortened: as §2

[14] = Quantitative High-Throughput drug screen in 47 multiple myeloma cell lines against the NCATS MIPE library collection: OPM1_PLB cell viability assay (AID 1918989); further: nearly all actives have a fitted effect of over 40% in size
Procedure, shortened: as §2

[15] = Quantitative High-Throughput drug screen in 47 multiple myeloma cell lines against the NCATS MIPE library collection: SKMM1_PLB cell viability assay (AID 1919863); details: SKMM1 myeloma viability, CellTiter-Glo ATP, 48 h; viability: hits give low values; further: nearly all actives have a fitted effect of over 35% in size
Procedure, shortened: as §2

[16] = Quantitative High-Throughput drug screen in 47 multiple myeloma cell lines against the NCATS MIPE library collection: U266_ATCC cell viability assay (AID 1919864); further: nearly all actives have a fitted effect of over 35% in size
Procedure, shortened: as §2

[17] = Quantitative High-Throughput drug screen in 47 multiple myeloma cell lines against the NCATS MIPE library collection: XG6_PLB cell viability assay (AID 1919865); further: nearly all actives have a fitted effect of over 40% in size
Procedure, shortened: as §2

[18] = Quantitative High-Throughput drug screen in 47 multiple myeloma cell lines against the NCATS MIPE library collection: XG1_PLB cell viability assay (AID 1919866); further: nearly all actives have a fitted effect of over 35% in size
Procedure, shortened: as §2

[19] = Quantitative High-Throughput drug screen in 47 multiple myeloma cell lines against the NCATS MIPE library collection: KMS28PE_JCRB cell viability assay (AID 1918983); further: nearly all actives have a fitted effect of over 35% in size
Procedure, shortened: as §2

[20] = Quantitative High-Throughput drug screen in 47 multiple myeloma cell lines against the NCATS MIPE library collection: MM1S_ATCC cell viability assay (AID 1918980); further: nearly all actives have a fitted effect of over 45% in size
Procedure, shortened: as §2

Measured: Potency
Potency means the concentration at half of the fitted maximal effect.

CC(C)CC(=O)Nc1n[nH]c2c1CN(C(=O)C1CCN(C)CC1)C2(C)C
active: [1] 1.05 µM | [2] 0.0296 µM | [3] 3.32 µM | [4] 4.69 µM | [5] 0.418 µM | [6] 0.743 µM | [7] 16.6 µM | [8] 0.662 µM | [9] 1.87 µM | [10] 0.833 µM | [11] 1.18 µM | [12] 1.66 µM | [13] 1.32 µM | [14] 2.09 µM | [15] 4.69 µM | [16] 1.87 µM | [17] 0.935 µM | [18] 1.66 µM

CC[C@H]1CN2CCc3cc(OC)c(OC)cc3[C@H]2C[C@@H]1C[C@@H]1NCCc2cc(OC)c(OC)cc21
active: [1] 0.59 µM | [2] 0.264 µM | [3] 0.187 µM | [4] 0.264 µM | [5] 0.105 µM | [6] 0.469 µM | [7] 0.833 µM | [8] 0.187 µM | [9] 0.332 µM | [19] 0.296 µM | [10] 0.059 µM | [11] 0.132 µM | [12] 0.526 µM | [13] 0.187 µM | [14] 0.235 µM | [15] 0.296 µM | [16] 0.0935 µM | [17] 0.105 µM | [18] 0.148 µM

Cn1cc(-c2[nH]c3cc(NC(=O)[C@H](N)C4CCCCC4)cc4c3c2C=NNC4=O)cn1
active: [1] 0.935 µM | [2] 0.166 µM | [3] 8.33 µM | [4] 1.32 µM | [5] 0.526 µM | [6] 1.32 µM | [20] 1.18 µM | [8] 1.05 µM | [19] 1.48 µM | [10] 0.118 µM | [11] 4.69 µM | [12] 6.62 µM | [13] 1.48 µM | [14] 1.18 µM | [16] 18.7 µM | [17] 0.209 µM | [18] 0.209 µM

COC(=O)c1ccc2c(C(=Nc3ccc(N(C)C(=O)CN4CCN(C)CC4)cc3)c3ccccc3)c(O)[nH]c2c1
active: [1] 2.64 µM | [2] 0.0526 µM | [3] 2.64 µM | [4] 7.43 µM | [5] 9.35 µM | [6] 5.9 µM | [7] 10.5 µM | [20] 1.18 µM | [11] 18.7 µM | [13] 7.43 µM | [14] 2.09 µM | [15] 9.35 µM | [16] 18.7 µM | [17] 0.0469 µM | [18] 0.662 µM

CN1CC[C@@H](c2c(O)cc(O)c3c(=O)cc(-c4ccccc4Cl)oc23)[C@@H](O)C1
active: [1] 0.0833 µM | [2] 0.0296 µM | [3] 0.105 µM | [4] 0.187 µM | [5] 0.0526 µM | [6] 0.0743 µM | [7] 0.187 µM | [20] 0.0935 µM | [8] 0.105 µM | [9] 0.0662 µM | [19] 0.132 µM | [11] 0.0743 µM | [12] 0.0296 µM | [13] 0.0662 µM | [14] 0.0833 µM | [15] 0.187 µM | [16] 0.166 µM

CCn1cc(-c2ccnc3[nH]c(-c4cccc(CN(C)C)c4)cc23)c(-c2ccc(NC(=O)N(C)C)cc2)n1
active: [1] 4.18 µM | [2] 0.662 µM | [3] 18.7 µM | [4] 14.8 µM | [5] 8.33 µM | [6] 3.32 µM | [20] 5.26 µM | [8] 20.9 µM | [19] 11.8 µM | [10] 2.09 µM | [11] 10.5 µM | [12] 0.187 µM | [13] 4.18 µM | [14] 2.96 µM | [15] 18.7 µM | [16] 14.8 µM | [17] 0.935 µM | [18] 1.18 µM

Cc1ccc(C(=O)Nc2ccc(CN3CCN(C)CC3)c(C(F)(F)F)c2)cc1C#Cc1cnc2cccnn12
active: [1] 0.833 µM | [2] 0.662 µM | [3] 6.62 µM | [4] 7.43 µM | [5] 0.833 µM | [7] 14.8 µM | [20] 4.69 µM | [8] 3.32 µM | [9] 5.9 µM | [19] 5.9 µM | [10] 0.833 µM | [11] 3.32 µM | [12] 0.264 µM | [13] 1.48 µM | [14] 0.59 µM | [15] 5.9 µM | [16] 14.8 µM | [17] 0.662 µM | [18] 1.32 µM

CC(C)c1ccc(Cn2ccc3c4c(N)nc(NC5CC5)nc4ccc32)cc1
active: [1] 3.72 µM | [2] 1.32 µM | [3] 10.5 µM | [4] 16.6 µM | [5] 13.2 µM | [6] 13.2 µM | [7] 14.8 µM | [20] 10.5 µM | [9] 4.69 µM | [10] 0.469 µM | [11] 3.32 µM | [12] 1.66 µM | [13] 2.35 µM | [14] 1.87 µM | [15] 11.8 µM | [16] 13.2 µM | [17] 5.26 µM | [18] 0.743 µM

CN1CCN(c2ccc3nc(-c4c(N)c5c(F)cccc5[nH]c4=O)[nH]c3c2)CC1
active: [1] 1.32 µM | [2] 4.69 µM | [3] 29.6 µM | [4] 20.9 µM | [5] 5.9 µM | [6] 2.35 µM | [7] 18.7 µM | [20] 16.6 µM | [8] 13.2 µM | [19] 26.4 µM | [10] 2.96 µM | [11] 16.6 µM | [12] 3.32 µM | [13] 16.6 µM | [14] 3.72 µM | [15] 18.7 µM | [16] 13.2 µM | [17] 2.09 µM | [18] 3.32 µM

— PubChem BioAssay (NCATS)
